# Experimental data from PubChem BioAssay.
# Where “and” joins values, the source holds several entries; their conditions need not be identical. Equal entries are not always repeated. Calls of active or inactive are those of the source.
# How the values were obtained:
# Albumin (Bos taurus) = Albumin (Bos taurus) (UniProt P02769); experiment: compounds binding labelled BSA control protein – biochemical, small-molecule microarray, Alexa647 label, 635/667 nm fluorescence, artefact control for SMM control protein annotation, profiling panel (AID 1118); settings: BSA-A647 binding, fluorescence 635 nm, higher = more signal;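 also: score merges 667 nm emission intensity and signal-to-noise per printed compound spot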
# Chain of Albumin (Bos taurus) (P02769 whole entry, looked up): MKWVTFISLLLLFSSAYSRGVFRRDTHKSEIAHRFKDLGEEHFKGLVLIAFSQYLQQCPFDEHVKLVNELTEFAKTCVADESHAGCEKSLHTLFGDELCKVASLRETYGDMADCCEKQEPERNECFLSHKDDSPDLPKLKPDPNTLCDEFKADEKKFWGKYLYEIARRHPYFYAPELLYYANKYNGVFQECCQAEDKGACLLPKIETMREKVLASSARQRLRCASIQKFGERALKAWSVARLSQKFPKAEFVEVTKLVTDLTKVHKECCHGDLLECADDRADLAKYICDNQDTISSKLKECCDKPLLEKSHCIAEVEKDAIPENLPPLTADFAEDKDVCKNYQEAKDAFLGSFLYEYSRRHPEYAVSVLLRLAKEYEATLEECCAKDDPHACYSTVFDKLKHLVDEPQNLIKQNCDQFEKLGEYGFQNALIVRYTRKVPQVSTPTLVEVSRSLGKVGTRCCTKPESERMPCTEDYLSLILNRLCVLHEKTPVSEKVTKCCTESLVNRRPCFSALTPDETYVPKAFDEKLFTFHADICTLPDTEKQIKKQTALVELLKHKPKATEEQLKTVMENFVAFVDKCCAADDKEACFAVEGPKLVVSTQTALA
# [1] = probe aXIP binding to arrayed compounds – biochemical, NeuroSMM set, 635/667 nm fluorescence, primary screen (AID 1119); settings: small-molecule microarray, higher = more signal, called active from +8 up or from −8 down;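 also: probe is the protein aXip251-270 applied at 1 µg/mL to compound-printed slides; binding of probe to printed compounds measured as 667 nm fluorescence plus signal to noise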
# [2] = probe aNOTCH3 binding on compound microarray – biochemical, small-molecule microarray, 635/667 nm fluorescence, primary screen (AID 1120); settings: higher = more signal;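 also: probe is a biotin-tagged antibody raised against NOTCH3 rather than NOTCH3 protein; score merges spot fluorescence near 667 nm with spot signal to noise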
# [3] = probe aNOTCH2 binding on compound microarray – biochemical, small-molecule microarray, 635/667 nm fluorescence, primary screen (AID 1121); settings: higher = more signal;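 also: score merges feature fluorescence read at 667 nm with its signal to noise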
# [4] = target: Carbonic anhydrase 2 (Homo sapiens) (UniProt P00918); experiment: compounds binding carbonic anhydrase 2 – biochemical, small-molecule microarray, Alexa647-labelled CAII, profiling panel (AID 1122); settings: CAII-A647 binding fluorescence, higher = more signal
# [5] = COS7 lysate on small-molecule microarray, probe aHis, 635 nm (AID 1123); settings: COS7 cell lysate, fluorescence, higher = more signal;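 also: z-score combines 667nm fluorescence intensity with signal-to-noise per printed compound spot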
# [6] = probe aLAP1 signal on lysate-treated microarray – cell lysate, small-molecule microarray, COS7 lysate, primary screen (AID 1124); settings: probe aLAP1, fluorescence, higher = more signal;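 also: lysate comes from COS7 cells expressing LAP1 and is applied at 0.3 µg/mL; score merges spot fluorescence near 667 nm with signal-to-noise over triplicate slides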
# Sam68 (KHDRBS1) = experiment: compounds binding KHDRBS1 protein – biochemical, small-molecule microarray, 635 nm fluorescence, primary screen (AID 1125); settings: higher = more signal;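 also: score merges 667 nm channel intensity with signal to noise over triplicate slides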
# [7] = tested on: Chordin-like protein 2 (CHRDL2); experiment: compounds binding chordin-like 2 – biochemical, small-molecule microarray, 635 nm fluorescence, primary screen (AID 1126); settings: fluorescence 635 nm, higher = more signal;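 also: printed compound slides probed with Chrdl2 protein at 4 µg/mL for 1 h at 4 C; score merges 667 nm emission intensity with signal to noise over three replicate slides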
# [8] = target: Concanavalin-A (Canavalia ensiformis) (UniProt P02866); experiment: compounds binding concanavalin A lectin – biochemical, small-molecule microarray, Alexa647 label, 635 nm, artefact control for SMM control protein annotation, primary screen (AID 1127); settings: ConA-A647 binding fluorescence, higher = more signal;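 also: z combines 667 nm emission intensity with signal-to-noise across three replicate slides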
# Chain of Concanavalin-A (Canavalia ensiformis) (P02866 whole entry, looked up): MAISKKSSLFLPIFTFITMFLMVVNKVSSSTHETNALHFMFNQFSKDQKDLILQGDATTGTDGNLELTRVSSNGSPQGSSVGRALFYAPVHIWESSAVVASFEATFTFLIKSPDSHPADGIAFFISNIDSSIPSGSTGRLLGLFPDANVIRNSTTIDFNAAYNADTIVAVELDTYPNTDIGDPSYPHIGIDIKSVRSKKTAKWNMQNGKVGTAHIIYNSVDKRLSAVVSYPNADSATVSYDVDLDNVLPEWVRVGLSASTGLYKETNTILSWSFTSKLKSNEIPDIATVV
# [9] = compounds binding Alexa647 anti-His antibody – biochemical, small-molecule microarray, 635 nm fluorescence, artefact control for SMM control protein annotation, primary screen (AID 1128); settings: higher = more signal;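 also: score merges feature fluorescence with signal-to-noise for each printed compound spot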
# [10] = tested on: Human papillomavirus type 1a E7 protein (residues 1-88); experiment: HPV1a E7 small-molecule binders, primary screen, biochemical, small-molecule microarray, residues 1-88, 635 nm (AID 1129); settings: small-molecule microarray binding, fluorescence 635 nm; higher = more signal
# [11] = target: Focal adhesion kinase 1 (Homo sapiens) (UniProt Q05397); experiment: PTK2 protein binding on printed compound slides – biochemical, small-molecule microarray, 635/667 nm fluorescence, BSA, DTT, primary screen (AID 1130); settings: 635 nm fluorescence, higher = more signal;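 also: composite of spot emission at 667 nm and signal to noise over triplicate slides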
# Chain of Focal adhesion kinase 1 (Homo sapiens) (Q05397 whole entry, looked up): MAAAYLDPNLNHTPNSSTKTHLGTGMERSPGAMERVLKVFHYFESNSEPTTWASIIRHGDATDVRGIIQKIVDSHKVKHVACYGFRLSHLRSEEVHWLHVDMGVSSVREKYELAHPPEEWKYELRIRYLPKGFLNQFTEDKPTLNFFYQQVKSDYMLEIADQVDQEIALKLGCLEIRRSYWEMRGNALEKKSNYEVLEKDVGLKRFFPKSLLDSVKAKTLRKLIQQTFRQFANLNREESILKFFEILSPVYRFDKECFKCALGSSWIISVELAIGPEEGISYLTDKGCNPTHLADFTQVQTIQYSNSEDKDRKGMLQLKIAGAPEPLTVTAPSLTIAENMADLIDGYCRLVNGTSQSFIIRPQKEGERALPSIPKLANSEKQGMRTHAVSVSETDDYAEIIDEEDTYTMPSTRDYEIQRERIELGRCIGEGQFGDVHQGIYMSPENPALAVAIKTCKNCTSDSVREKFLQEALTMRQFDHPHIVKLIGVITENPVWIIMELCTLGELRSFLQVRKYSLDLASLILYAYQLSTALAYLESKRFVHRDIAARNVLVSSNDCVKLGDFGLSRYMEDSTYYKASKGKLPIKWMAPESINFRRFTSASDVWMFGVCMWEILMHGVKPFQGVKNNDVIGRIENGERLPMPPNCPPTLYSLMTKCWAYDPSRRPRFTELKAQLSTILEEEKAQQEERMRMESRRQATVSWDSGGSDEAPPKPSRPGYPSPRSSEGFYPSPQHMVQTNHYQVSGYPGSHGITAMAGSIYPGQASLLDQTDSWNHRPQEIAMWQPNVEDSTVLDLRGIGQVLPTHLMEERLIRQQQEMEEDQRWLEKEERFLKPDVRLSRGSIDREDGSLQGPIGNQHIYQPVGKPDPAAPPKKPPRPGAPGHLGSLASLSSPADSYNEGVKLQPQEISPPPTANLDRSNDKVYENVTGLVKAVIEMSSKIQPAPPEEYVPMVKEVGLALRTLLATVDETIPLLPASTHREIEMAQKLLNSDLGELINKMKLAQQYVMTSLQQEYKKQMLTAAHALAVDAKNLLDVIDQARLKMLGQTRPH
# [12] = tested on: Fibrinogen (Alexa647-labelled); experiment: Alexa647-fibrinogen binding to printed small molecules – biochemical, small-molecule microarray, 635/667 nm fluorescence, artefact control for SMM control-protein annotation, profiling panel (AID 1131); settings: fibrinogen-A647 binding fluorescence, higher = more signal;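 also: z-score merges 667 nm fluorescence with per-spot signal-to-noise over triplicate slides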
# [13] = target: Follistatin (Homo sapiens) (UniProt P19883); experiment: FST protein binding to printed compounds – biochemical, small-molecule microarray, 635/667 nm fluorescence, primary screen (AID 1132); settings: 635 nm fluorescence, higher = more signal
# Chain of Follistatin (Homo sapiens) (P19883 whole entry, looked up): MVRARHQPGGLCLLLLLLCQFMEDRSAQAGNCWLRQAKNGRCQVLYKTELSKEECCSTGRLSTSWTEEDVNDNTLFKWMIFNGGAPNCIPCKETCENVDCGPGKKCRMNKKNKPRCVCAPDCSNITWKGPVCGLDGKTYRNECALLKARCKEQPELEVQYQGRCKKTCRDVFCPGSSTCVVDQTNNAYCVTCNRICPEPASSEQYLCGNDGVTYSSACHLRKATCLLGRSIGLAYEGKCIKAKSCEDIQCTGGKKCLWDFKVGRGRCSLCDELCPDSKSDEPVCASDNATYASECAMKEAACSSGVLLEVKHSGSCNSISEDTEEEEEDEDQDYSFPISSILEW
# [14] = target: Fibroblast growth factor 2 (Homo sapiens) (UniProt P09038); experiment: basic fibroblast growth factor binding to printed compounds – biochemical, small-molecule microarray, 635/667 nm fluorescence, primary screen (AID 1133); settings: FGF2, fluorescence 635/667, higher = more signal
# Chain of Fibroblast growth factor 2 (Homo sapiens) (P09038 whole entry, looked up): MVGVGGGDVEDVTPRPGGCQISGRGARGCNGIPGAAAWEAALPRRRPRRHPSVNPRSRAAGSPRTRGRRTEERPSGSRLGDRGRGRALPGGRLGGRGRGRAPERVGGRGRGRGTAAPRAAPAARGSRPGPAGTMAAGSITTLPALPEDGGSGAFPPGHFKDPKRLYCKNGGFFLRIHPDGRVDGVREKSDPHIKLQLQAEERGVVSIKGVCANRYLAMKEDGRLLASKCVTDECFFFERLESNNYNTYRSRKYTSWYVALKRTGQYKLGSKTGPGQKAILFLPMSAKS
# [15] = JC-1 mitochondrial potential readout, lung cancer cells – cell-based, A549, JC-1 fluorescence, basal, 24 h, 100 nL, profiling panel (AID 1138); settings: higher = more signal;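 also: A549 lung adenocarcinoma cells under basal conditions with no added stimulus; test concentration not given here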
# Lefty1 = Lefty1 protein binding to printed compounds – biochemical, small-molecule microarray, 635/667 nm fluorescence, primary screen (AID 1139); settings: fluorescence 635/667, higher = more signal
# [16] = tested on: wheat germ agglutinin (Triticum aestivum), Alexa647-labelled; experiment: Alexa647-WGA lectin binding to printed small molecules – biochemical, small-molecule microarray, 635/667 nm fluorescence, artefact control for SMM control-protein annotation, profiling panel (AID 1140); settings: WGA-A647 binding, 635 nm fluorescence, higher = more signal;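 also: score merges 667 nm feature emission with signal to noise over triplicate slides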
# [17] = target: Luciferin 4-monooxygenase (Photinus pyralis) (UniProt P08659); experiment: inhibition of purified Photinus pyralis luciferase – biochemical, luminescence, purified enzyme, 2006 set, primary screen (AID 1141); settings: purified firefly luciferase, SteadyGlo luminescence, 30 min; higher = more signal, called active from +8 up or from −8 down;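 also: cell-free assay with purified firefly luciferase at 100 ng per well in PBS; test concentration not given here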
# Chain of Luciferin 4-monooxygenase (Photinus pyralis) (P08659 whole entry, looked up): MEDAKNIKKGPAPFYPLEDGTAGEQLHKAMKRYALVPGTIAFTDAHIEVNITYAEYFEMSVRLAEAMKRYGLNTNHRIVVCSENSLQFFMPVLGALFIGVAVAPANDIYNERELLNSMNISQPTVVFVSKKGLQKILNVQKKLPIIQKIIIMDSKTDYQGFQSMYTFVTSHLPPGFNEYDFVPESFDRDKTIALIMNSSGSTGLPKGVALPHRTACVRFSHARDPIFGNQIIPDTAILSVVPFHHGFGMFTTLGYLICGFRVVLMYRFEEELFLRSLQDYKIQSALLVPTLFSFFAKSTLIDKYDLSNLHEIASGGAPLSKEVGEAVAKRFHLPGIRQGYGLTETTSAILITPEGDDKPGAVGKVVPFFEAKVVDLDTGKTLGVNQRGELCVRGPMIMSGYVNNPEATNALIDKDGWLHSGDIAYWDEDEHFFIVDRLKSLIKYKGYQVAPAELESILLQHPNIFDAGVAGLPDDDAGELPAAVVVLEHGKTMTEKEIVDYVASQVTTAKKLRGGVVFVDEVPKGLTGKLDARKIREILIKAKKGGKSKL
Structure (SMILES),composite z-score (Albumin (Bos taurus)),composite Z-score [1],composite z-score [2],composite z-score [3],composite z-score [4],composite z-score [5],composite z-score [6],composite z-score (Sam68 (KHDRBS1)),composite z-score [7],composite z-score [8],composite z-score [9],composite z-score [10],composite z-score [11],composite z-score [12],composite z-score [13],composite z-score [14],z-score [15],composite z-score (Lefty1),composite z-score [16],z-score [17]
O=C1NC(=O)C2C1C=CC(C(O)c1ccc([N+](=O)[O-])cc1)N2Nc1ccc(Cl)cc1Cl (stereo not given),0.933 and 0.732,-0.35 (inactive) and -0.195 (inactive),0.0597 and 0.133,0.0454 and 0.153,0.483 and 0.751,2.95 and 2.03,0.673 and 1.28,0.415 and 0.584,-0.532 and -0.0926,0.738 and 0.461,0.396 and 0.455,1.14 and 1.18,0.649 and 0.342,0.969 and 0.703,0.816 and 0.774,0.202 and -0.279,0.824 and -0.201,-0.427 and -0.899,0.751 and 1.39,-1.81 (inactive) and -2.34 (inactive)
C=CCN(C(=O)C1N(c2c(Cl)cccc2CO)C(=O)C2C(C(=O)O)C3C=CC21O3)C(C)(C)C (stereo not given),0.393 and -0.872,0.0388 (inactive) and -0.166 (inactive),-0.479 and -0.47,-0.253 and -0.185,0.791 and -0.713,-0.556 and -0.856,-0.0145 and -0.779,-1.2 and -2.06,-2.06 and -2.92,-1.09 and -0.331,-0.687 and -0.455,0.0063 and -0.941,-0.0019 and 0.0154,-0.925 and -0.724,-0.85 and -0.957,-1.46 and -0.409,-0.868 and 1.49,-1.33 and -1.93,-0.0278 and -0.665,1.15 (inactive) and -1.5 (inactive)
CO[C@@H]1COC(=O)[C@H](Cc2ccccc2)NC(=O)CC=C[C@@H](C)[C@H](OC)COC(=O)[C@@H](C)NC(=O)CC=C[C@H]1C,-1.24 and 0.871,-0.17 (inactive) and -0.452 (inactive),0.0522 and -0.023,-0.173 and -0.214,-0.0035 and 0.27,-0.0816 and -0.0434,-0.502 and 0.07,1.09 and 0.672,1.03 and 1.43,-0.85 and -0.233,0.106 and 0.0473,-0.184 and -0.37,-0.129 and 0.183,-0.116 and -0.231,1.32 and 1.18,1.58 and 1.35,1.24 and 0.944,1.54 and 1.35,-0.714 and -0.807,-0.554 (inactive) and -1.49 (inactive)
CC(CO)N1C(=O)[C@@H]2C3C(=O)OCCC=C[C@H]3OC23C=CCN(CCN2CCOCC2)C(=O)[C@@H]13 (stereo not given in full),0.417 and -0.264,0.102 (inactive) and -0.135 (inactive),-0.225 and 0.604,-0.113 and -0.147,0.819 and 0.787,-0.144 and 2.41,-0.657 and 0.721,-0.495 and 1.14,-0.184 and -0.565,0.116 and 0.686,1.29 and 1.37,-0.795 and -0.0944,0.0101 and 1.02,-0.288 and 0.15,0.319 and -0.0336,-0.454 and -1.45,-0.0837 and -0.32,0.373 and 0.526,-0.0856 and 0.329,-0.272 (inactive) and -0.263 (inactive)
CCOC(=O)[C@H](CC(C)C)NC(=O)CCC1CC(OC(=O)NCc2cccc3ccccc23)CC2(CCCC(COC(=O)NCc3ccccc3)O2)O1 (stereo not given in full),-0.294,-0.19 (inactive),-0.155,-0.152,-0.3,0.043,-0.384,-0.903,-0.139,-0.68,0.223,-0.439,-0.159,-1.97,-0.126,-0.105,0.629,0.275,-0.0551,0.529 (inactive)
Cc1ccc(S(=O)(=O)OC[C@@H]2CN3[C@@H](CC[C@@H](C)[C@@H]3c3ccc(Br)cc3)C(=O)O2)cc1,0.278 and 0.51,-0.19 (inactive) and 0.177 (inactive),0.062 and 0.0051,-0.124 and -0.0326,0.11 and 0.427,-0.0886 and 0.315,-0.162 and 0.565,0.418 and 0.99,0.251 and 0.327,0.446 and 0.54,0.882 and -0.0006,0.433 and 0.434,0.0343 and 0.0817,0.555 and 0.193,0.137 and 0.577,0.281 and 0.102,-0.346 and 0.285,0.229 and 0.512,0.382 and 0.37,0.39 (inactive) and 0.13 (inactive)
C=CCN(CCCC)C(=O)C1N(CCOCCO)C(=O)C2C(C(=O)O)C3C=CC21O3 (stereo not given),-0.994 and -2.32,0.0673 (inactive) and 0.289 (inactive),-0.372 and -0.457,-0.211 and -0.185,1.01 and 0.811,0.806 and -0.742,0.675 and 0.0426,-1.11 and -1.43,-1.67 and -1.1,-0.268 and -1.9,1.11 and -1.66,-0.741 and -0.901,-0.619 and -0.291,-1.43 and -0.885,-0.817 and -1.32,-1.68 and -1.4,-0.409 and -0.724,-1.6 and -2.23,-0.557 and -0.16,0.694 (inactive) and 0.806 (inactive)
COC(=O)[C@@]1(Cc2ccccc2)[C@H]2c3cc(C(=O)N(C)C)n(C[C@H](O)CO)c3C[C@H]2CN1C(=O)c1ccccc1,0.4 and 1.14,-0.506 (inactive) and -0.574 (inactive),0.0208 and 0.52,0.0538 and 0.261,0.897 and 0.841,3.13 and 1.27,0.562 and 0.966,-0.278 and -0.421,-0.138 and -0.519,-0.148 and -0.0788,0.456 and 0.65,0.23 and 0.965,0.805 and 0.641,0.948 and 0.223,-0.342 and 0.453,-0.378 and -0.271,0.207 and 0.034,-0.6 and -0.308,0.877 and -0.0476,0.665 (inactive) and 1.66 (inactive)
C=CCN(CCCC)C(=O)C1N(CCCCCCO)C(=O)C2C(C(=O)O)C3C=CC21O3 (stereo not given),-1.52 and -1.4,0.0063 (inactive) and 0.131 (inactive),-0.555 and -0.323,-0.222 and -0.185,0.913 and 0.938,-0.809 and 0.159,0.861 and 0.0304,-0.243 and -0.577,-1.56 and -3.19,-2.11 and -0.791,-1.27 and 0.826,-0.618 and -0.472,-0.725 and -0.445,-0.574 and -1.65,-1.74 and -2.89,-1.97 and -2.02,-0.242 and 0.214,-2.3 and -2.2,0.483 and -1.28,0.314 (inactive) and 0.488 (inactive)
